The campaign covered roughly 16,000 compounds. About 4,000 (25%) were called active. Inconclusive results (about 26%) are left out. Not all results are given here. Values without a mark were called inactive. Calls come from the whole dose curve; as a rule, active = well fitted curve in the direction sought with a large enough effect; inconclusive = small, poorly fitted or top-dose-only effect, or effect the other way; inactive = no such curve, though single readings can be large or run the other way.
What follows are compounds tested against Cytochrome P450 2C9 (Homo sapiens) (UniProt P11712) (assay: Cytochrome panel assay with activity outcomes). Details: recombinant CYP, pro-luciferin dealkylation, luminescence, p450-cyp2c9; series mostly up to 57.1 µM.
Cytochrome P450 2C9 (Homo sapiens), sequence (P11712 whole entry, looked up): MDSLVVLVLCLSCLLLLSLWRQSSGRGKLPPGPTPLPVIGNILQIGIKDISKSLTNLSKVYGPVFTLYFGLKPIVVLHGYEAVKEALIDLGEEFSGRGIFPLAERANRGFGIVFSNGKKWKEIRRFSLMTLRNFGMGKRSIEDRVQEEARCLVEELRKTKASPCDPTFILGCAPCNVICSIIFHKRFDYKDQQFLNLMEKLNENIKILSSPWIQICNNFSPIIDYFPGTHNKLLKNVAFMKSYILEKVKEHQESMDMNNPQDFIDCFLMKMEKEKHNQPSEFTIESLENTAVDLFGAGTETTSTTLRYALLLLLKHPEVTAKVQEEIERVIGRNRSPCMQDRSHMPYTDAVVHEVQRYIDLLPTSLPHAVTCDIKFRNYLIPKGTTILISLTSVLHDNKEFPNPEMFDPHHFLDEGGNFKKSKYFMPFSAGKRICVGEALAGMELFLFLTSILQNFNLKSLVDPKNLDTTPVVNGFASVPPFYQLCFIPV
% is set by controls: 0 for no effect and ±100 for the full control effect.

Compound | AC50 | activity, negative = inhibition
COc1cc2cc3c4cc(OC)c(OC)cc4cc[n+]3c(C)c2cc1OC | inactive | 
Cc1sc(=NC(=O)c2ccco2)n(C)c1-c1ccccc1 | 1.12 µM (active) | 
Cn1cnc2c(NC3CCCC3)ncnc21 | inactive | 
OCCCNc1ncnc2[nH]ncc12 |  | -4.6% [at 11.4 µM]
O=C(Nc1ccccc1)N1CCC2(CCNCC2)CC1 | inactive | 
COC(=O)C1=C(C)OC(N)=C(C#N)C1c1cc(OC)ccc1OC (stereo unspecified) | 5.01 µM (active) | 
Cc1ccccc1C1C(C#N)=C2N=C(N)c3c(sc4c3CCCCC4)N2C2=C1C(=O)CC(C)(C)C2 (stereo unspecified) | 3.55 µM (active) | 
O=C(Cc1ccc(S(=O)(=O)N2CCOCC2)s1)Nc1nc2c(s1)CCCC2 | 15.8 µM (active) | 
COC(=O)c1c(C)[nH]c(C)c1C(=O)c1ccccc1Cc1ccccc1 | inactive | 
Cc1ccccc1-c1cncnc1N(C)Cc1ccco1 |  | -10.8% [at 2.29 µM]
Nc1ccccc1N=Nc1c(S(=O)(=O)O)cc2cc(S(=O)(=O)O)cc(O)c2c1O |  | -15.1% [at 11.4 µM]
[O-][N+](CCO)(CCO)c1ncnc2nc[nH]c12 |  | 27.7% [at 11.4 µM]
Cc1ccc(S(=O)(=O)Oc2ccc(C3C4=C(CCCC4=O)OC4=C3C(=O)CCC4)cc2)cc1 | 3.98 µM (active) | 
CC1CCC(NC(=O)CC(C)(C)Cc2nc3ccccc3c(=O)[nH]2)CC1 (stereo unspecified) | 3.55 µM (active) | 
CN(C)C(=O)c1ccc(-c2cncnc2NCCN2CCOCC2)cc1 |  | 0.0156% [at 2.29 µM]
CN1CC[C@@]2(CCCN(C(=O)c3cc(C(F)(F)F)cc(C(F)(F)F)c3)C2)C1 | inactive | 
O=C(O)C1=CCCNC1 | inactive | 
CC(C)c1ccc(CN(C(=O)C2COc3ccccc3O2)C2CCS(=O)(=O)C2)cc1 (stereo unspecified) | 11.2 µM (active) | 
Cc1nnc(NS(=O)(=O)c2ccc(N)cc2)s1 |  | -21.3% [at 25.6 µM]
O=C(Nc1ccnc(-c2cccnc2)n1)c1cccc(Cl)c1Cl | 3.98 µM (active) | 
CN(C)c1ccc(O)c2c1C[C@H]1C[C@H]3[C@@H](N(C)C)C(=O)C(C(N)=O)=C(O)[C@]3(O)C(=O)C1=C2O |  | -3.59% [at 25.6 µM]
c1ccc2c3c([nH]c2c1)[C@@H]1[C@H]2CC[C@H]([C@H]4CCCN[C@H]42)N1CC3 | inactive | 
CN(C)CC(O)COc1ccc(C(C)(C)c2ccc(OCC(O)CN(C)C)cc2)cc1 (stereo unspecified) | inactive | 
COc1cc(/C=C\C(=O)N2CCC=CC2=O)cc(OC)c1OC | inactive | 
CO[C@H]1COC(=O)[C@H](C)NC(=O)C/C=C\[C@@H](C)[C@H](OC)COC(=O)[C@@H](OCc2ccccc2)/C=C\[C@@H]1C |  | -13.3% [at 11.4 µM]
Cc1cccc(N(C)S(=O)(=O)c2ccc3[nH]c(=O)c(=O)[nH]c3c2)c1 | 4.47 µM (active) | 

— PubChem BioAssay AID1851 (National Center for Advancing Translational Sciences (NCATS), 2009)
